Several values for one entry are separate records, joined by “and”; a condition that tells them apart may be missing. Equal entries are not always repeated. Hit rate of the full screen: of about 400,000 compounds, about 3,700 (0.93%) were called active. About 3% were inconclusive and are not listed. Calls come from the whole dose curve; as a rule, active = well fitted inhibition curve with a large enough effect; inconclusive = small, poorly fitted or top-dose-only effect, or another doubt; inactive = no such curve, though single readings can be large or run the other way. For the sample, actives were picked, then their nearest neighbours and some compounds at random.
biological target: Vitamin D3 receptor (Homo sapiens) (UniProt P11473); assay: Inhibitors of the vitamin D receptor (VDR): qHTS; details: VDR-SRC2-3 peptide fluorescence polarization, 2 h; max response, negative = inhibition: stronger effect = lower value
Sequence (P11473 whole entry, looked up): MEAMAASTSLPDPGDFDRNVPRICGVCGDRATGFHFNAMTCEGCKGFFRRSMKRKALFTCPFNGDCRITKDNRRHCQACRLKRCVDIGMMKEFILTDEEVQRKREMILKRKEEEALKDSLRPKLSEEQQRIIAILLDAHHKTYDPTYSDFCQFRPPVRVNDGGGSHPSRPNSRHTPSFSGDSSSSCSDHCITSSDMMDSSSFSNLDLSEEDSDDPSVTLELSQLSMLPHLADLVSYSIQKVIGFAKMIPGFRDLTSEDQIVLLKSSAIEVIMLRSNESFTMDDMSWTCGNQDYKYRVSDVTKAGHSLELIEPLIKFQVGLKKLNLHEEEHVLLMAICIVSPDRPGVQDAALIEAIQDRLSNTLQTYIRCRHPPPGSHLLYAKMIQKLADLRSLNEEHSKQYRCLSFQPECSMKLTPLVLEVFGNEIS
Summary of the method: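 Measured by FP: displacement of SRC2-3 coactivator peptide from VDR by library compounds, following a two-hour ambient incubation.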
% is set by controls: 0 for no effect and ±100 for the full control effect; potency is the fitted concentration of half-maximal effect.

SMILES | max response, negative = inhibition | Potency
O=C(c1cccc(Br)c1)N1CCN(Cc2cc(=O)n3nc(-c4ccccc4)sc3n2)CC1 | 13% (inactive) | –
O=c1[nH]c2ccccc2s1 | 1.06% (inactive) | –
O=[N+]([O-])c1ccccc1S(=O)(=O)Nc1cccc2cccnc12 | 0.987% (inactive) and -18.8% (inactive) | –
CCc1nnc(NC(=O)C2CCN(C(=O)c3ccccc3C)CC2)s1 | 0.925% (inactive) | –
C=CC(=O)c1ccc2ccccc2c1 | – | 1.78 µM (active)
O=c1c(=O)n(Cc2c(F)cccc2Cl)ccn1Cc1ccccc1 | -1.19% (inactive) | –
CN(C)c1ccc(N/C=C/C(=O)C(F)(F)F)cc1 | – | 25.1 µM (active)
O=C(Nc1cccc2cccnc12)C(F)(F)F | 3.86% (inactive) | –
O=C(c1csnn1)N1CCC2(CC1)CN(c1ncccn1)C2 | -1.15% (inactive) | –
CCOc1cccc(CC(=O)N2CCc3c([nH]c4ccccc34)C2c2ccc(OC)cc2)c1OCC (stereo unspecified) | 11.9% (inactive) | –
Cc1cc(C)c(NC(=O)CN2C(=O)c3cccnc3Oc3ccc(Cl)cc32)c(C)c1 | 7.84% (inactive) | –
Cc1c(-c2nc(-c3ccc4c(c3)OCO4)no2)nnn1-c1ccc(Br)cc1F | 14.1% (inactive) | –
O=C(Nc1ccc(Oc2ccccc2)cc1)C1CCN(S(=O)(=O)c2ccc(Cl)cc2)CC1 | -4.34% (inactive) | –
O=C1NN(c2ccccc2)C(=O)/C1=C/c1ccc(-c2cccc(C(=O)O)c2)o1 | – | 89.1 µM (active)
COc1ccccc1-c1noc(CSc2nnc(-c3ccccc3)n2-c2ccc(C)c(C)c2)n1 | 5.39% (inactive) | –
Cc1c(Cl)cccc1-c1ccc(CNCCCSc2nnnn2C)o1 | 17.5% (inactive) | –

SMILES | max response, negative = inhibition | Potency
Cc1ccc(C(=O)N2CCCC2)c(F)c1F | – | 44.7 µM (active)
COc1cc(OC)c(C2C=C(C(=O)O)Nc3ncnn32)cc1OC (stereo unspecified) | -29.8% (inactive) | –
COc1ccccc1-c1cc(C(F)(F)F)nc(S(=O)(=O)CCCC(=O)Nc2ccc(F)cc2F)n1 | – | 56.2 µM (active)
C[C@@H](NC(=O)OC(C)(C)C)c1nnc(S(=O)(=O)Cc2ccccc2)o1 | – | 28.2 µM (active)
O=C(c1cc(-c2ccc(Cl)cc2)on1)N1CCN(c2ccccc2)CC1 | 0.117% (inactive) | –
Cc1ccc2nc(/C(C#N)=C/c3ccc(-c4ccc(C(=O)OC(C)C)cc4)o3)[nH]c2c1 | -0.457% (inactive) | –
CCC(=O)Nc1ccc2nc(SCC(=O)N3CCc4ccccc43)sc2c1 | 13% (inactive) | –
Cc1ccc(CNC(=O)CCc2c(C)nc3nc(CNC(=O)OC(C)(C)C)nn3c2C)cc1 | 6.84% (inactive) | –
COc1ccc(CCn2cc3c(c2-c2ccc(Br)cc2)c(=O)n(C)c(=O)n3C)cc1OC | -7.8% (inactive) | –
Cc1c(-c2nsc(NC(=O)c3cccc(Cl)c3)n2)nnn1-c1ccccc1C(F)(F)F | 1.99% (inactive) | –
O=C(NC1CC(=O)N(c2ccc(F)cc2)C1)C1CCCCC1 (stereo unspecified) | -2.82% (inactive) | –
O=C(Nc1ccc2nc(SCCOc3ccccc3Cl)sc2c1)c1ccco1 | 5.06% (inactive) | –
COc1cc(/C=C2\SC(=O)NC2=O)ccc1OCc1ccc(Cl)nc1 | 3.39% (inactive) | –
NCCCNC(=S)NCCCN(Cc1ccc(Cl)cc1)c1ccc(Br)cn1 | -24.7% (inactive) | –
CCOc1cc(C(=S)N2CCOCC2)ccc1O | – | 79.4 µM (active)

From PubChem BioAssay AID504847 (National Center for Advancing Translational Sciences (NCATS), 2011)
